Test results from article PMC7862700, “An all-to-all approach to the identification of sequence-specific readers for epigenetic DNA modifications on cytosine”.

Key:
Test in all cases: DAPPL (digital affinity profiling via proximity ligation, sequencing); 10 mM Tris-HCl pH 7.5, 50 mM NaCl, 1 mM DTT, 4% glycerol, room temperature, 30 min; GST-TFs on glutathione beads, 16-mer random dsDNA library, 0.1% formaldehyde crosslink after washing; high values mean tight binding
Conditions in all cases: protein: recombinant; tags: N-terminal GST; dsDNA, one strand shown
[1] = target: T1, FEV (Homo sapiens, UniProt Q99581 1-238)
T1 sequence: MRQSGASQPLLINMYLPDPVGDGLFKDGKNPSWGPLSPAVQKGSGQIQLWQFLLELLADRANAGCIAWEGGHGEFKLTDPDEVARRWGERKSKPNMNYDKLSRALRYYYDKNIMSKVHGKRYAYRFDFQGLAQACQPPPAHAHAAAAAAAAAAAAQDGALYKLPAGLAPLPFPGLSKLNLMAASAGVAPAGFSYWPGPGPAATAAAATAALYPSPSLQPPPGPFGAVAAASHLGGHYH
Procedure, shortened: (§1)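 Binding signal is given per hexamer as its read frequency for a factor divided by its frequency in the tag-only sample. GST-fused human transcription factors were expressed in yeast, captured on glutathione beads, barcoded with DNA and pooled with that sample, then incubated with 200 nmole of a 16-mer random double-stranded DNA library in Tris/NaCl/DTT/glycerol buffer for 30 min at room temperature. The pools were then washed, crosslinked, proximity-ligated, amplified by PCR and sequenced on an Illumina NextSeq500.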

[2] = target: ETV5 (Homo sapiens, UniProt P41161 1-510)
Chain of ETV5 (P41161 whole entry): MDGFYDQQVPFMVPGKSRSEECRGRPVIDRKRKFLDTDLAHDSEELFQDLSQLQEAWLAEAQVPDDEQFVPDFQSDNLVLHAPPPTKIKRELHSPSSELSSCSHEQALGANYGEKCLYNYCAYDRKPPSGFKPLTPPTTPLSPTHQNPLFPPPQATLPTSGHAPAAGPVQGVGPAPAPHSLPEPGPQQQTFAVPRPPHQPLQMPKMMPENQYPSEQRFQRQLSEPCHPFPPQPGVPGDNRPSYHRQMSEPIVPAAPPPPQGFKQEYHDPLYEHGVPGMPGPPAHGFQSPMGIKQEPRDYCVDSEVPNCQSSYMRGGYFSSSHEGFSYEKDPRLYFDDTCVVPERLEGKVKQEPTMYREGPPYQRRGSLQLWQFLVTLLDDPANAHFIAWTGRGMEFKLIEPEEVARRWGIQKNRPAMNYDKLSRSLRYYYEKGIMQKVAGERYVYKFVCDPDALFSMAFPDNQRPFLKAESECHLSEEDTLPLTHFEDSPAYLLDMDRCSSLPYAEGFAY
Procedure, shortened: as §1

[3] = target: T2, SPIC (Homo sapiens, UniProt Q8N5J4 1-248)
T2 sequence: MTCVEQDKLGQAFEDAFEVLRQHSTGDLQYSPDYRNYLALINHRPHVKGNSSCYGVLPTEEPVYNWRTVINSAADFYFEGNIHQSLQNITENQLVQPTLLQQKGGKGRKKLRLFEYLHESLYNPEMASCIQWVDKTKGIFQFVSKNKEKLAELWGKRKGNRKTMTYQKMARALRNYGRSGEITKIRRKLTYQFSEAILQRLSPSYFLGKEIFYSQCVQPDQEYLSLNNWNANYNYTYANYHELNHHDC
Procedure, shortened: as §1

[4] = target: ELF4 (Homo sapiens, UniProt Q99607 1-663)
Chain of ELF4 (Q99607 whole entry): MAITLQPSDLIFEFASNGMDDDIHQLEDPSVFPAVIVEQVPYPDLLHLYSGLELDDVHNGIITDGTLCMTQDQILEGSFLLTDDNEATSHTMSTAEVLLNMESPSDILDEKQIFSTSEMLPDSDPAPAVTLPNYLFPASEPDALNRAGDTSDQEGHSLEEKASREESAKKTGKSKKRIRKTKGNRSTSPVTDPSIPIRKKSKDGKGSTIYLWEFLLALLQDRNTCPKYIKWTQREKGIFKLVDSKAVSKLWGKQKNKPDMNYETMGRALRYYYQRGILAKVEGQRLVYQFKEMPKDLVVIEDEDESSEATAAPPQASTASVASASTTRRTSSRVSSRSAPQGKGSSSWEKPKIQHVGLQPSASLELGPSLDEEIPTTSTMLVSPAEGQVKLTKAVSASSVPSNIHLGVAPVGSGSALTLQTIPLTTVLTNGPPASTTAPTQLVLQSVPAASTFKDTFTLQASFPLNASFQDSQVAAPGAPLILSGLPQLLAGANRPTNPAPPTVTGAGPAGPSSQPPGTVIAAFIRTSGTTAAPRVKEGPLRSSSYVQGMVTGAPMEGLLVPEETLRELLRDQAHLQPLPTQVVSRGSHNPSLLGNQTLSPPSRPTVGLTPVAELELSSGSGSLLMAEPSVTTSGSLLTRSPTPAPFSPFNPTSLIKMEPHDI
Procedure, shortened: as §1

[5] = target: T3, ELK4 (Homo sapiens, UniProt P28324-2 1-405)
T3 sequence: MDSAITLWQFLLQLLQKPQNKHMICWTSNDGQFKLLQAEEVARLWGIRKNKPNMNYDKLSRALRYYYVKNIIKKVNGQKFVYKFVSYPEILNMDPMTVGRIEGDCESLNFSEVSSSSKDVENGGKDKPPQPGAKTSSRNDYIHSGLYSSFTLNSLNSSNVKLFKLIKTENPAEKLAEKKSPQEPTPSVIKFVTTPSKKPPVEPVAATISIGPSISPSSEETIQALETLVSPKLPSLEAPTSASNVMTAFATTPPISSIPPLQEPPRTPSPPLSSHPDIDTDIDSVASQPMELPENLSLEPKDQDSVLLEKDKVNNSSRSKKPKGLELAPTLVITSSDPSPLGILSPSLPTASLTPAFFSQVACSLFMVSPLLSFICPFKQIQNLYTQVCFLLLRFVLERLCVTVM
Procedure, shortened: as §1

[6] = target: T4, ETV2 (Homo sapiens, UniProt O00321 1-342)
T4 sequence: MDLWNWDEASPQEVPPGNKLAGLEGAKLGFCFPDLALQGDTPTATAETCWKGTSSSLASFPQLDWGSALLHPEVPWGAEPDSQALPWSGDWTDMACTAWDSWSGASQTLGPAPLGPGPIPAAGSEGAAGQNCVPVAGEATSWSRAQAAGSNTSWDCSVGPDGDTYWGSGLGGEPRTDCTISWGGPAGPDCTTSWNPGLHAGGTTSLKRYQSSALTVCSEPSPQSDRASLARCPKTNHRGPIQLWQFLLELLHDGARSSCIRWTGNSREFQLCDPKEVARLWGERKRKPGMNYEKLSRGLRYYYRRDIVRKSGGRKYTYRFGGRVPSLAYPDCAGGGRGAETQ
Procedure, shortened: as §1

[7] = target: T5, ELF3 (Homo sapiens, UniProt P78545 1-371)
T5 sequence: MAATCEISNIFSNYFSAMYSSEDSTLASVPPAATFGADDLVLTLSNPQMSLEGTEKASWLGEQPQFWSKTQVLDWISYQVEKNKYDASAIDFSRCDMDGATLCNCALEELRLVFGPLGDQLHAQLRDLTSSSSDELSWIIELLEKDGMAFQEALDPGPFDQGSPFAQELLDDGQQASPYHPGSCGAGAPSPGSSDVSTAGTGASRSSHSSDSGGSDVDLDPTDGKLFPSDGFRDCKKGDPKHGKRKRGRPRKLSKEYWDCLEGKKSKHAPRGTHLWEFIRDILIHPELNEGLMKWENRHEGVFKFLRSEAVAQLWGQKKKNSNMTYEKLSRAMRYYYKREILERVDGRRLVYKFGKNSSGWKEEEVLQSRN
Procedure, shortened: as §1

[8] = target: ETV1 (Homo sapiens, UniProt P50549 1-477)
Chain of ETV1 (P50549 whole entry): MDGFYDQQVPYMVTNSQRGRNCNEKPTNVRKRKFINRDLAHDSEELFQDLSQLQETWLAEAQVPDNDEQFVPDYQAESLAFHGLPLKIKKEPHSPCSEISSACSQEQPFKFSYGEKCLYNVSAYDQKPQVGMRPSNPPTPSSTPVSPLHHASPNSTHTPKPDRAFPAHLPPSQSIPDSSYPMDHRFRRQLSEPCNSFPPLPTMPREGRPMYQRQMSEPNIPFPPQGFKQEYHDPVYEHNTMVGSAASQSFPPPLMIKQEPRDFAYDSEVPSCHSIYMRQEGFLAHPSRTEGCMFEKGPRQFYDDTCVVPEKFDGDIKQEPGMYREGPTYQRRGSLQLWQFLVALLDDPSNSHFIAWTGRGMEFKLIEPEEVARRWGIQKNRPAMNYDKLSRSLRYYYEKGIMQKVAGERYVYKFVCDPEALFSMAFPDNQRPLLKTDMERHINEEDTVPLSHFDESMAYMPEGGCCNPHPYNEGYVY
Procedure, shortened: as §1

[9] = target: T6, ERF (Homo sapiens, UniProt P50548 1-548)
T6 sequence: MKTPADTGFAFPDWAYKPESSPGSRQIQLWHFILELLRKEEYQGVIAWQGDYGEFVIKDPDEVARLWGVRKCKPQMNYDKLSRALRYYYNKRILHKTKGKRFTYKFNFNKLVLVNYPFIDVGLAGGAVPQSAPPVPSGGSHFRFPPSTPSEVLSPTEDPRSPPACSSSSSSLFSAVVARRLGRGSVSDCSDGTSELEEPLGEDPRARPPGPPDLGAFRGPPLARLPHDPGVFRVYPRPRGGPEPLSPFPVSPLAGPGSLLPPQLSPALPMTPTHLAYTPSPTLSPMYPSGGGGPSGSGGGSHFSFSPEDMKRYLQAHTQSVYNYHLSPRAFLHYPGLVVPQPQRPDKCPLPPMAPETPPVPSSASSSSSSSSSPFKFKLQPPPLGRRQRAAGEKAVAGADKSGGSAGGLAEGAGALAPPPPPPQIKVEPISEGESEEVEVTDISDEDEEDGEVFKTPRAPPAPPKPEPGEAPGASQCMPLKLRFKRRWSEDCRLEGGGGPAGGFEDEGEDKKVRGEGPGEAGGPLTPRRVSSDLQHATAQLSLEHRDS
Procedure, shortened: as §1

[10] = target: T7, ETV3L (Homo sapiens, UniProt Q6ZN32 1-361)
T7 sequence: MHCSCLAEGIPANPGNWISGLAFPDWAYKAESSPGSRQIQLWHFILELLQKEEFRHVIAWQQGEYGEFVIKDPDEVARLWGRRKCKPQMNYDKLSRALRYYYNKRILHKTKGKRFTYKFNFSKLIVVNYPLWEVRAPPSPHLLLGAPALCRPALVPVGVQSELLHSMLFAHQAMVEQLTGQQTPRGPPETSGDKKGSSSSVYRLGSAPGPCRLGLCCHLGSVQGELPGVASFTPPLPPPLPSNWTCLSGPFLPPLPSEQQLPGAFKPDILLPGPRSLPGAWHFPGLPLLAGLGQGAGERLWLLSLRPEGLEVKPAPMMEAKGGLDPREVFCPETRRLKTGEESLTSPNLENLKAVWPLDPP
Procedure, shortened: as §1

[11] = target: T8, ETS2 (Homo sapiens, UniProt P15036 1-469)
T8 sequence: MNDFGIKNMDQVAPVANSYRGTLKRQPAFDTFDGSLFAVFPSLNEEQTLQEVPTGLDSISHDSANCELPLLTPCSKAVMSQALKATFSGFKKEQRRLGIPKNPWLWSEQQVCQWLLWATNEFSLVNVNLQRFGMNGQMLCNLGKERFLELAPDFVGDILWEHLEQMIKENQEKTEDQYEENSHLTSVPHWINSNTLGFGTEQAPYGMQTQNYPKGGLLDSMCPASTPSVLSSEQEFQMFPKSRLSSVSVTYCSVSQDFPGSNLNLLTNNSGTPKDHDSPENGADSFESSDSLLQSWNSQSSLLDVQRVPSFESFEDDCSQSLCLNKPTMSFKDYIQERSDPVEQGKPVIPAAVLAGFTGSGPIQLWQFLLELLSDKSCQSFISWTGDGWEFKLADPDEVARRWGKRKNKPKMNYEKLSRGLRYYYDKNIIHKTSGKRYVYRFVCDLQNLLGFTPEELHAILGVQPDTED
Procedure, shortened: as §1

[12] = target: T9, SPDEF (Homo sapiens, UniProt O95238 1-335)
T9 sequence: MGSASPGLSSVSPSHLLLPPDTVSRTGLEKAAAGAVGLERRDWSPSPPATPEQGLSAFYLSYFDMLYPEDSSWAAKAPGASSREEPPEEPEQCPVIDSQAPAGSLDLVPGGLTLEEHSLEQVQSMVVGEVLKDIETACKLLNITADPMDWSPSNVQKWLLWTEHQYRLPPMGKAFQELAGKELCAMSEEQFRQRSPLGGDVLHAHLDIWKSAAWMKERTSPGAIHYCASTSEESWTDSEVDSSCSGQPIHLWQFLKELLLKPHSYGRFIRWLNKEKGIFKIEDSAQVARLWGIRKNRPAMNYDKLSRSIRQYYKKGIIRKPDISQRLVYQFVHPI
Procedure, shortened: as §1

[13] = target: T10, ETV7 (Homo sapiens, UniProt Q9Y603 1-341)
T10 sequence: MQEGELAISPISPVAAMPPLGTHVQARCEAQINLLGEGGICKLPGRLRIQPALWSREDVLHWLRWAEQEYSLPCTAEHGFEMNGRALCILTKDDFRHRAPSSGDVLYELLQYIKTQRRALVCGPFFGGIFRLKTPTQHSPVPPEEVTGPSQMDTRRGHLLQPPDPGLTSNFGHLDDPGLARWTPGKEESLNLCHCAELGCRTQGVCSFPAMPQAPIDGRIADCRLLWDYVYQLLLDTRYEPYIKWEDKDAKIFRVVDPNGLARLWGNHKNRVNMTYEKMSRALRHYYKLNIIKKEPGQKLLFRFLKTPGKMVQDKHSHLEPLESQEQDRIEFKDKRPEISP
Procedure, shortened: as §1

[14] = target: T11, ELF5 (Homo sapiens, UniProt Q9UKW6-2 1-255)
T11 sequence: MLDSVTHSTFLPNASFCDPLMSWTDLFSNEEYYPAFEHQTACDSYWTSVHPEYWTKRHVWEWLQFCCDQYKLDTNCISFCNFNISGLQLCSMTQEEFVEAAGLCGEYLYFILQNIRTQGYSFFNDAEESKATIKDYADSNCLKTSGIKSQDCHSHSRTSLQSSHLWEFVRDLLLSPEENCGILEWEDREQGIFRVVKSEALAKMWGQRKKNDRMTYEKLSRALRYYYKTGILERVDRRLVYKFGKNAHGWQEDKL
Procedure, shortened: as §1

[15] = target: T12, ETV3 (Homo sapiens, UniProt P41162-2 1-143)
T12 sequence: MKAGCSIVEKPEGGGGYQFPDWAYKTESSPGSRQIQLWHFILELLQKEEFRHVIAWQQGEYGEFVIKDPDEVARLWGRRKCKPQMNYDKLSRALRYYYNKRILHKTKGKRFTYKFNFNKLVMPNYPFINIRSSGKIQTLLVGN
Procedure, shortened: as §1

[16] = target: ETV6 (Homo sapiens, UniProt P41212 1-452)
Chain of ETV6 (P41212 whole entry): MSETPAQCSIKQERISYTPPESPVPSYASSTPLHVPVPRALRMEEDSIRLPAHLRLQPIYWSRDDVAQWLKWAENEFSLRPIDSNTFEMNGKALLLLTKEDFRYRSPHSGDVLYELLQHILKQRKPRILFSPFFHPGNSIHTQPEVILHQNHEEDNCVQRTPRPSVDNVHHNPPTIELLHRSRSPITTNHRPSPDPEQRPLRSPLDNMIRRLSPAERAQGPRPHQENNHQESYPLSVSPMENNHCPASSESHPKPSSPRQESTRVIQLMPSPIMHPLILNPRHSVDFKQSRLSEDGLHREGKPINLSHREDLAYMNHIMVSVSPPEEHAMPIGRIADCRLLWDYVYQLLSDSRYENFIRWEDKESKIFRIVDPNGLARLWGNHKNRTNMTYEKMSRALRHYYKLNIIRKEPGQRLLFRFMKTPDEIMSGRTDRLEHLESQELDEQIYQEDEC
Procedure, shortened: as §1

| Sequence | binding signal [1] | binding signal [2] | binding signal [3] | binding signal [4] | binding signal [5] | binding signal [6] | binding signal [7] | binding signal [8] | binding signal [9] | binding signal [10] | binding signal [11] | binding signal [12] | binding signal [13] | binding signal [14] | binding signal [15] | binding signal [16] |
| --- | --- | --- | --- | --- | --- | --- | --- | --- | --- | --- | --- | --- | --- | --- | --- | --- |
| CCCGGC | 1.16 fold enrichment (6-mer frequency, TF over GST control) | 1.15 fold enrichment (6-mer frequency, TF over GST control) | 1.11 fold enrichment (6-mer frequency, TF over GST control) | 1.19 fold enrichment (6-mer frequency, TF over GST control) | 1.27 fold enrichment (6-mer frequency, TF over GST control) | 1.07 fold enrichment (6-mer frequency, TF over GST control) | 1.01 fold enrichment (6-mer frequency, TF over GST control) | 1.19 fold enrichment (6-mer frequency, TF over GST control) | 1.06 fold enrichment (6-mer frequency, TF over GST control) | 1.19 fold enrichment (6-mer frequency, TF over GST control) | 1.16 fold enrichment (6-mer frequency, TF over GST control) | 1.28 fold enrichment (6-mer frequency, TF over GST control) | 1.13 fold enrichment (6-mer frequency, TF over GST control) | 1.14 fold enrichment (6-mer frequency, TF over GST control) | 1.27 fold enrichment (6-mer frequency, TF over GST control) | 1.22 fold enrichment (6-mer frequency, TF over GST control) |
| AGTACA | 1.13 fold enrichment (6-mer frequency, TF over GST control) | 1.13 fold enrichment (6-mer frequency, TF over GST control) | 1.07 fold enrichment (6-mer frequency, TF over GST control) | 1.19 fold enrichment (6-mer frequency, TF over GST control) | 1.07 fold enrichment (6-mer frequency, TF over GST control) | 1.01 fold enrichment (6-mer frequency, TF over GST control) | 1.13 fold enrichment (6-mer frequency, TF over GST control) | 1.11 fold enrichment (6-mer frequency, TF over GST control) | 1.06 fold enrichment (6-mer frequency, TF over GST control) | 1.09 fold enrichment (6-mer frequency, TF over GST control) | 1.16 fold enrichment (6-mer frequency, TF over GST control) | 1.31 fold enrichment (6-mer frequency, TF over GST control) | 1.21 fold enrichment (6-mer frequency, TF over GST control) | 1.17 fold enrichment (6-mer frequency, TF over GST control) | 1.2 fold enrichment (6-mer frequency, TF over GST control) | 1.24 fold enrichment (6-mer frequency, TF over GST control) |
| TGCCAT | 1.07 fold enrichment (6-mer frequency, TF over GST control) | 1.03 fold enrichment (6-mer frequency, TF over GST control) | 1.12 fold enrichment (6-mer frequency, TF over GST control) | 1.1 fold enrichment (6-mer frequency, TF over GST control) | 1.11 fold enrichment (6-mer frequency, TF over GST control) | 1.14 fold enrichment (6-mer frequency, TF over GST control) | 1.08 fold enrichment (6-mer frequency, TF over GST control) | 1.17 fold enrichment (6-mer frequency, TF over GST control) | 1.17 fold enrichment (6-mer frequency, TF over GST control) | 1.09 fold enrichment (6-mer frequency, TF over GST control) | 1.05 fold enrichment (6-mer frequency, TF over GST control) | 1.19 fold enrichment (6-mer frequency, TF over GST control) | 1.09 fold enrichment (6-mer frequency, TF over GST control) | 1.08 fold enrichment (6-mer frequency, TF over GST control) | 1.2 fold enrichment (6-mer frequency, TF over GST control) | 1.1 fold enrichment (6-mer frequency, TF over GST control) |
